This is a sample that favours compounds with a hit; in the whole collection about 3.1% have one here.
Calb FLC: C. albicans growth inhibition with fluconazole, primary screen, CaCi-2 strain, Alamar Blue fluorescence. growth inhibition, % (test concentration not listed). 300,000 tested, 0.57% active. C. albicans CaCi-2 (fluconazole-resistant clinical isolate) + fluconazole, 48 h. AID 1979, 2009;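 active = growth inhibition above about 58% in most replicates, limit read from the data, passing the limit was not always enough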;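 note: all wells also contain fluconazole at 8 µg/ml as a sub-toxic cotreatment; 0% = median of DMSO wells and 100% = median of geldanamycin control wells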
NadD inh: inhibitors of S. aureus NadD, primary screen, biochemical, colorimetric, uHTS | inhibition, % at 20 µM | Nicotinate-nucleotide adenylyltransferase NadD (Staphylococcus aureus N315) | purified NadD enzyme, colorimetric absorbance read-out | 360,000 tested, 0.78% active; in the data active = inhibition above about 26%
FAS TE block: FAS thioesterase domain inhibitors, primary screen, biochemical, fluorescence intensity, uHTS; Fatty acid synthase (Homo sapiens), P49327; recombinant FAS-TE, OMFH fluorogenic substrate, fluorescence endpoint; inhibition, % at 15 µM; 360,000 tested, 0.67% active; AID 602261, 2012;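 active = compounds whose normalised, plate-corrected inhibition of enzyme fluorescence in the single-dose primary screen is 50% or more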;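 note: 0% = DMSO with enzyme and 100% = substrate without enzyme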
ATG4B inhibitor: ATG4B protease inhibitors, primary screen, biochemical, fluorescence, uHTS; Cysteine protease ATG4B (Homo sapiens), Q9Y4P1; ATG4B cleavage of LC3-PLA2, NBD-HPC fluorescence, 1 h; 340,000 tested, 0.51% active; inhibition, % at 8.33 µM; AID 504462, 2011; in the data active = inhibition above about 40%
Target sequence (Q9Y4P1 whole entry, looked up): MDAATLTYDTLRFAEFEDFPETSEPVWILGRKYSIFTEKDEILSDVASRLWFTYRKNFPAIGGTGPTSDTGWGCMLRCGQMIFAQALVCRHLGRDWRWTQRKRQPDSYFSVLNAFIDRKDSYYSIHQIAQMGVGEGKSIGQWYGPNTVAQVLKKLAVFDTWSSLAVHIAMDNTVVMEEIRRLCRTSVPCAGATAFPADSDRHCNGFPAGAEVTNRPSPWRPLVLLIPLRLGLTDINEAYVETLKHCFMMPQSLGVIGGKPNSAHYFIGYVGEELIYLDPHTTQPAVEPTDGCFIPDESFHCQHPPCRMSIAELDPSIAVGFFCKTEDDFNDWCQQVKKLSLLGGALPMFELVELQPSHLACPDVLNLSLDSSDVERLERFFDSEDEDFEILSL
Mot1-301 SUMO: yeast Mot1-301 growth rescue at high temperature, primary screen, SUMOylation pathway inhibitor project, S. cerevisiae, ATP luminescence, 38.5C. 320,000 tested, 1% active. growth rescue, % at 18.8 µM. S. cerevisiae Mot1-301 growth rescue; percent above DMSO median, 100 means doubled. AID 2716, 2010;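 active = every valid replicate shows activation above 250% relative to neutral control wells; inactive = the rest, any valid replicate at or below 250%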;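 note: OY570 slx delta 5 strain wells were the positive control but not used for scaling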
Mot1 SUMO dose: growth restoration of Mot1-301 yeast on galactose, dose response, SUMO pathway inhibitor project, whole organism, S. cerevisiae, ATP luminescence, cherry-picked samples; shares compounds with Mot1-301 SUMO; 2,300 tested, under 10 active; growth activity, percent, % at 42 µM; S. cerevisiae Mot1-301 galactose growth, 24 h; -100 = growth of slx-deleted rescue strain; AID 493004, 2010;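 active = Signal drops as the depositor expects, and the fitted half-maximal dose is no more than ten times the top valid tested dose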;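 note: more negative values mean stronger growth rescue toward the control strain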
Numbers without * were called inactive; nt = no result shown; + = active, no number; [ ] = another dose, or the depositor's remark.

SMILES	Calb FLC	NadD inh	FAS TE block	ATG4B inhibitor	Mot1-301 SUMO	Mot1 SUMO dose
COc1cccc(/C=N/NC(=O)CCn2cnc3ccccc32)c1	-7	-10	-3	-11	479*	0
Cc1c(NC(=O)c2cc(-n3cnnc3)ccc2Cl)cccc1-c1nc2ccccc2s1	-45	12	7	9	-9	nt
COc1ccc(Oc2cn[nH]c2-c2ccc(O)cc2O)cc1	6	-8	-206	2	7	nt
O=C(NC(=S)Nc1ccc(Cl)c(C(=O)O)c1)c1cccc(COc2ccccc2)c1	22	10	-39	12	120	nt
COc1ccc(-c2csc(NC(=O)C3CSC4(C)CCC(=O)N34)n2)cc1 (configuration not stated)	nt	2	-6	-6	391*	1
COCCNC(=O)C(=O)N/N=C(\C)CC(=O)Nc1cccc(C(F)(F)F)c1	-3	-1	-5	-2	445*	0
CC[C@@]1(c2ccccc2)C(=O)N(C(=O)OC)N1C(=O)OC	-7	3	33	3	-10	nt
OCCN1CCN(c2ncnc3c2sc2nc(N4CCOCC4)c4c(c23)CCC4)CC1	5	-2	-10	-11	9	nt
CCN(C(=O)CSc1nc2ccccc2c(=O)n1-c1ccc(C)cc1)C1CCS(=O)(=O)C1 (configuration not stated)	-5	-3	2	-8	4	nt
Cc1cccc(NC(=O)c2nc[nH]c2C(=O)Nc2cc(Br)ccc2F)c1	nt	14	-5	nt	nt	nt
CCCC(O)(c1ccc(Br)cc1)C(CN1CCOCC1)c1ccc(Cl)cc1 (configuration not stated)	-6	-9	25	-11	555*	-2
CC(C)NC(=O)CCCc1cn(C)c2ccccc12	3	4	-4	-12	503*	1
O=C(/C(=N\Nc1ccc(Br)cc1)Sc1nnnn1-c1ccccc1)c1ccccc1	-13	2	10	5	739*	0
CC(CCCN(C)C)C(Cc1ccccc1)c1ccccc1 (configuration not stated)	-8	0	-2	7	73	nt
O=C1c2ccccc2C(=O)N1CCCCSc1nc2ccccc2c(=O)n1CCCN1CCOCC1	-22	-11	7	16	+	0
COC(=O)c1ccccc1N(C)S(C)(=O)=O	0	-3	-7	-7	563*	0
COC(=O)c1cc(N=Nc2c(C)[nH]c3ccccc23)cc(C(=O)OC)c1	-2	-1	-6	-3	945*	0
CCc1ccccc1NC(=S)NNC(=O)c1ccccc1Cl	103*	-3	-5	-1	+	0
CCOc1ccc(Nc2cc(C)nc3c(C)cccc23)cc1	3	-1	1	2	-12	nt
Cc1oc(-c2cccc(Cl)c2)nc1CS(=O)(=O)CC(=O)NCCCN1CCOCC1	-6	1	-7	-4	21	nt
Cc1cc(-c2ccc(Cl)cc2Cl)c(C#N)c(=O)[nH]1	4	-1	-2	-2	418*	1
COc1ccc(CN2CCCCCC2)cc1	-3	-3	-4	0	487*	0
COc1ccc(OCC(=O)Nc2ccc(N3CCCCC3)cc2)cc1	12	-7	-3	-13	31	nt
COCCn1c(N)c(N(Cc2ccccc2)C(=O)CN2C(=O)NC(C)(c3ccccc3)C2=O)c(=O)[nH]c1=O (configuration not stated)	-6	-1	-7	1	531*	0
CC(C)Cn1c(=O)c2ccccc2c2ccccc2c1=O	-3	1	24	39	2	nt
c1ccc(CNc2nc(NCC3CC3)nc3cc(-c4ccccc4)sc23)cc1	nt	26	-8	nt	nt	nt
CS(=O)(=O)N1CCC(Oc2ccccc2C(=O)NC2CCOC2)CC1 (configuration not stated)	5	-4	-4	2	-18	nt
